Here are results for seven compounds from PubChem BioAssay (NCATS).

Values joined by “and” are separate entries in the source; they are usually repeats but may differ in a detail not shown here. Equal entries are not always repeated. Inconclusive results are not listed. Active and inactive are the calls of the source. Unless noted, calls come from the whole dose curve; as a rule, active = well fitted curve in the direction sought with a large enough effect; inconclusive = small, poorly fitted or top-dose-only effect, or another doubt; inactive = no such curve, though single readings can be large; an effect the other way counts as inactive or inconclusive.

Assay [1] can be described thus: Cell Viability - Hek293 (AID 427;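 active = compounds whose dose-response curve shows a full or clear partial loss of cell viability, called from curve shape rather than a numeric limit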;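 note: potency is the fitted concentration of half-maximal effect; cells exposed to compound for 40 hours at 37 °C before reading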). The settings on record: qHTS. Put shortly: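 qHTS, human embryonic kidney (adenovirus-transformed) cells; 40 hr cpd, 37 °C; CellTiter-Glo ATP luminescence. Norm: DMSO = 0, 100 uM tamoxifen = 100% inhibition. Hill-fit AC50.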
Assay [2] is described as follows: Cell Viability - N2a (AID 540).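 Note: cells exposed to compound for 40 h at 37 °C; plate controls were DMSO alone for no effect and tamoxifen control for full effect; nearly all actives have a fitted effect of over 45% in size.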 The note with it: N2a mouse neuroblastoma cell viability; activity change, negative = cytotoxicity: at 92.2 µM (top of the series). In short, it runs like this:
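Luminescent ATP signal (CellTiter-Glo, 20 min at room temperature) served as the viability read-out after N2a cells were treated with compounds for 40 hours at 37 °C. Concentration-response data were fitted to the Hill equation for AC50.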

Assay [3] can be described thus: Cell Viability - H-4-II-E (AID 543). Note: % is set by controls: 0 for no effect and ±100 for the full control effect; nearly all actives have a fitted effect of over 35% in size. The note with it: H-4-II-E rat hepatoma viability; series mostly up to 92.2 µM. In short, it runs like this: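 Luminescent ATP signal (CellTiter-Glo) served as the viability read-out, with cytotoxicity seen as a concentration-dependent ATP drop. Cells were treated for 40 hours in complete medium. AC50 values derive from Hill-equation modelling.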

Assay [4] can be described thus: Cellular Toxicity (caspase-3) SHSY5Y (AID 657). The note with it: SH-SY5Y caspase-3 activation, DMSO zero, 10 µM staurosporine = 100%; series mostly up to 91.7 µM. In short, it runs like this: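 SH-SY5Y human neuroblastoma cells, 1500/well, exposed to compound for 16 hours at 37 °C in complete medium. Caspase-3/7 activity read by Caspase-Glo luminescence after 1 hr at room temperature, normalized to DMSO and 10 uM staurosporine; AC50 from Hill fit.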

The nature of assay [5]: Cellular Toxicity (caspase-3) Mesangial (AID 660).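 Note: cells exposed to compound for 16 h before the caspase read.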 The note with it: mesangial cells, normalized: DMSO 0%, 100 µM tamoxifen 100%; series mostly up to 91.7 µM. Put shortly:
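Mesangial cells, 1000/well, 5 h settle at 37 °C; compound 16 h, 37 °C; Caspase-Glo 3/7 reagent 20 min RT; luminescence. Norm.: DMSO = 0%, tamoxifen 100 uM = 100%. AC50, Hill fit.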

Assay [6] in a line: Cellular Toxicity (caspase-3) Renal Proximal Tubule (AID 667).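 Note: cells exposed to compound for 16 hours at 37 °C before detection; 0% = DMSO basal and 100% = 10 µM staurosporine.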 The note with it: renal proximal tubule cells; series mostly up to 91.7 µM. In short, it runs like this: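 Freshly isolated primary rat kidney proximal tubule cells, 1000/well, treated 16 hr at 37 °C, then Caspase-Glo 3/7 luminescence after 1 hr. Normalized to DMSO and 10 uM staurosporine; AC50 from Hill fit.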
Assay [7] in a line: Cell Viability - LYMP1-003 - Assay at 24 hr (AID 963).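 Note: plate controls were DMSO only for no effect and tetraoctylammonium bromide positive control for full effect.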 The note with it: LYMP1-003 lymphoblastoid cell viability; series mostly up to 92.2 µM. Put shortly: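 Cells seeded at 2500/well, 5 hr at 37 C; compounds added; 24 hr at 37 C; CellTiter-Glo added, 30 min room temperature; luminescence read. Decrease in ATP taken as cytotoxicity, AC50 from Hill modelling.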
Assay [8] is described as follows: Cell Viability - LYMP2-003 (AID 965).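 Note: cells exposed to compounds for 24 h before reading; 0% = DMSO only and full effect = 92 µM tetraoctylammonium bromide; nearly all actives have a fitted effect of over 50% in size.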 The settings on record: LYMP2-003 lymphoblastoid cell viability; series mostly up to 92.2 µM. In short, it runs like this: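 Human lymphoblastoid LYMP2-003 cells, 2500/well, exposed to compounds for 24 h at 37 C in complete medium. Viability read as intracellular ATP by CellTiter-Glo luminescence; AC50 from Hill-equation fits of qHTS concentration-response data.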

Assay [9] is described as follows: Cell Viability - LYMP2-005 (AID 967).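 Note: plate controls were DMSO only for no effect and 92 µM tetraoctylammonium bromide control for full effect.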 The note with it: LYMP2-005 lymphoblastoid cell viability; series mostly up to 92.2 µM. In short, it runs like this: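 Human lymphoblastoid LYMP2-005 cells, 2,500 per well in complete medium, rested 5 h at 37C then compound-treated 24 h at 37C. Intracellular ATP read by CellTiter-Glo luminescence after 30 min at room temperature; AC50 from Hill-equation fits of concentration-response data.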

Assay [10] is described as follows: Cell Viability - LYMP2-009 (AID 968).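 Note: 0% = DMSO alone and the full-kill end = tetraoctylammonium bromide at 92 µM; nearly all actives have a fitted effect of over 55% in size.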 The settings on record: LYMP2-009 lymphoblastoid cell viability; series mostly up to 92.2 µM.
Assay [11] is described as follows: Cell Viability - LYMP2-013 (AID 970).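 Note: 0% = DMSO only and full inhibition = tetraoctylammonium bromide control; nearly all actives have a fitted effect of over 55% in size.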 The settings on record: LYMP2-013 lymphoblastoid cells viability; series mostly up to 92.2 µM. In short, it runs like this:
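qHTS; 2500 lymphoblastoid cells/well; 5 hr 37 C settle; cpd 24 hr 37 C; CellTiter-Glo, 30 min RT; luminescence. AC50 = Hill fit.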

Assay [12] is described as follows: Cell Viability - LYMP2-017 (AID 972). Note: % is set by controls: 0 for no effect and ±100 for the full control effect; nearly all actives have a fitted effect of over 55% in size. The note with it: LYMP2-017 lymphoblastoid cell viability; series mostly up to 92.2 µM. In short, it runs like this:
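2500 cells/well, 5 h 37 C; cpd 24 h 37 C in complete medium; CellTiter-Glo, 30 min RT; luminescence (ATP). AC50 via Hill fit, qHTS.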

Assay [13] is described as follows: Cell Viability - LYMP2-023 (AID 975).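 Note: cellular ATP measured by luciferase luminescence as viability proxy; plate controls were DMSO only for no effect and 92 µM tetraoctylammonium bromide control for full effect; nearly all actives have a fitted effect of over 55% in size.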 The settings on record: LYMP2-023 lymphoblastoid cell viability; series mostly up to 92.2 µM. In short, it runs like this: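 2500 cells/well, 5 hr 37 C; cpd 24 hr 37 C; CellTiter-Glo, 30 min RT; luminescence. qHTS conc-response, Hill fit -> AC50. Pos ctrl tetraoctylammonium bromide.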
A short description of assay [14]: Cell Viability - LYMP2-016 (AID 984). The settings on record: LYMP2-016 lymphoblastoid cell viability, qHTS; series mostly up to 92.2 µM. In short, it runs like this:
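Human lymphoblastoid LYMP2-016 cells, 2500 per well, treated with compounds for 24 h at 37 C. Viability read as intracellular ATP by CellTiter-Glo luminescence after 30 min at room temperature; AC50 from Hill fits of concentration-response.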

Assay [15] has as its target Vitamin D3 receptor (Homo sapiens) (UniProt P11473). The assay is described as follows: qHTS assay for small molecule antagonists of vitamin D receptor signaling (AID 588541; calls by dose curve;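 note: receptor activated by calcitriol during compound treatment; % is set by controls: 0 for no effect and ±100 for the full control effect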). The note with it: HEK293T VDR-UAS-bla, beta-lactamase ratio, antagonist mode; series mostly up to 76.7 µM. Put shortly: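 Antagonist-mode beta-lactamase reporter assay: HEK293T VDR-UAS-bla cells were exposed to titrated compound alongside 1-alpha,25-dihydroxyvitamin D3 at 3 nM final for 16 h. Values were normalized to the 50 nM agonist control and DMSO basal, with IC50 and efficacy from Hill equation fits.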
(qHTS replaces the single test concentration by a dilution series.)

A short description of assay [16]: qHTS assay for small molecule agonists of retinoid X receptor alpha signaling (AID 588544). The note with it: HEK293T RXRa-UAS-bla, beta-lactamase reporter, 18 h; 530 nm emission.
A short description of assay [17]: qHTS assay for small molecule activators of the p53 signaling pathway (AID 651743; active = well fitted activation curve with a large enough effect in the signal ratio, not every such curve was filed as active; the % refers to the signal ratio; note: % of control where 0% means no effect). The settings on record: HCT-116 p53RE-bla, beta-lactamase FRET ratio, 16 h; activation: stronger effect = higher value. Put shortly: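 Read-out is fluorescence intensity from the LiveBLAzer B/G FRET substrate, added for 2 hours at room temperature after HCT-116 p53RE-bla cells had been incubated with compounds for 16 hours at 37 C.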

Assay [18] in a line: qHTS assay for small molecule agonists of the antioxidant response element (ARE) signaling pathway measured by Nrf2-dependant transcriptional activity - cell viability counter screen (AID 720653; active = well fitted curve in the direction sought with a large enough effect in the repeat runs; an effect the other way counts as inactive or inconclusive; note: % is set by controls: 0 for no effect and ±100 for the full control effect). The note with it: ARE-bla HepG2 viability, CellTiter-Glo ATP luminescence, 16 h; stronger effect = lower value. In short, it runs like this: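 Cytotoxicity counter screen: intracellular ATP quantified by CellTiter-Glo luminescence in the same ARE-bla HepG2 plates, after 16 h compound exposure and a 2 h beta-lactamase substrate step.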

A short description of assay [19]: Cellular Toxicity (caspase-3) SK-N-SH (AID 661).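 Note: 0% = DMSO basal and 100% = 10 µM staurosporine.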 The note with it: SK-N-SH caspase-3 activation, qHTS; series mostly up to 91.7 µM. Put shortly:
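Human neuroblastoma SK-N-SH, 1500 cells/well, 5 hr pre-incubation, then compound 16 hr, 37 °C. Caspase-Glo 3/7 reagent, 1 hr RT, luminescence. Norm. to DMSO/10 uM staurosporine; Hill-fit AC50.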

Assay [20] can be described thus: qHTS assay for cell viability of HEK293 cells (AID 743288). Note: % is set by controls: 0 for no effect and ±100 for the full control effect; nearly all actives have a fitted effect of over 50% in size. The note with it: ATP luminescence (CellTiter-Glo), 18 h, stronger effect = lower value. In short, it runs like this: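 Parental HEK293 cells, 2,000 per well, preincubated at least 5 h at 37 C, then exposed to compounds in DMSO for 18 h at 37 C. Viability by CellTiter-Glo ATP luminescence after 30 min at room temperature.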

Sequence of Vitamin D3 receptor (Homo sapiens) (P11473 whole entry, looked up): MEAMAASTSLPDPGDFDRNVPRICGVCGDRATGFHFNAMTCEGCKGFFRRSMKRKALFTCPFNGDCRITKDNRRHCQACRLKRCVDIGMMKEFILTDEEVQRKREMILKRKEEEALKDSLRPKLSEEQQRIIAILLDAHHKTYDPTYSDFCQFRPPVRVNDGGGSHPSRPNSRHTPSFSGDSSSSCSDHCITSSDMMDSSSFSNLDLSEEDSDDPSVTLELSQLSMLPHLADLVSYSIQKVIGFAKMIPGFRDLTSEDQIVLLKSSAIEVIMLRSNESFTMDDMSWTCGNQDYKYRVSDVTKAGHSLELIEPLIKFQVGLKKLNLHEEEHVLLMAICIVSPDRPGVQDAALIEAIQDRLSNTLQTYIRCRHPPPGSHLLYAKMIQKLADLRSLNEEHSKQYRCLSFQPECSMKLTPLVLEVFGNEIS

For `CC(C)(OOC(C)(C)c1ccccc1)c1ccccc1`, in [1], the Potency was > 92 µM (inactive). For the same compound, the Potency entry in assay [2], in assay [3], in assay [8], in assay [9], in [10] and in [11] was “inactive” throughout. In addition, the Potency result in [12], in [13] and in [14] was “inactive” throughout. Besides, the outcome in assay [4], in [5], in assay [6], in assay [7] and in [15] was inactive. Further, the max response in assay [16] was -7.49% and -13.6%; in assay [18], -15.2% (inactive) and -2.58% (inactive). Besides, in assay [17], the activation was -3.14% (inactive) and -2.07% (inactive).
For `C=CC=O`, the Potency in [1] was > 92 µM (inactive). For the same compound, the Potency result in assay [2], in assay [3], in assay [19], in [8], in assay [9] and in assay [10] was “inactive” each time. The Potency entry in assay [11], in [12] and in assay [14] was “inactive” each time. For the same compound, the outcome in [4], in assay [5], in assay [6], in assay [7] and in assay [15] was inactive. Also, the max response in assay [16] is -0.594%; in [20], -14.3% (inactive). Moreover, in assay [17], the activation is -0.485% (inactive).
As to `O=[N+]([O-])CCO`, the Potency in assay [1] is > 92 µM (inactive). In addition, the Potency result in [2], in assay [3], in [19], in assay [10], in assay [11] and in assay [12] was “inactive” each time. The Potency entry in assay [13] and in assay [14] was “inactive” throughout. The call in assay [4] and in [6] was inactive. Besides, the results for the max response in assay [16], in assay [18] and in assay [20] were 10.9%, -2% (inactive) and -4.92% (inactive), respectively.
Turning to `OCCBr`, the Potency in [1] is > 92 µM (inactive). Besides, the Potency entry in [2], in [3], in assay [19], in [8], in [9] and in [10] was “inactive” each time. Besides, the Potency entry in assay [11], in [13] and in assay [14] was “inactive” each time. Besides, the outcome in assay [4], in assay [5], in assay [6], in assay [7] and in assay [15] was inactive. In addition, the values for the max response in assay [16], in assay [18] and in assay [20] were 1.51%, 1.65% (inactive) and 5.14% (inactive), respectively.
On to `Nc1ccc2ccccc2c1`, for which, in assay [1], the Potency was > 92 µM (inactive). Besides, the Potency entry in assay [2], in assay [3], in assay [9], in [10], in assay [11] and in [13] was “inactive” each time. Also, the Potency entry in [14] was “inactive”. Besides, the call in assay [4], in [5], in [6], in assay [7] and in [15] was inactive. The figures for the max response in assay [16], in assay [18] and in [20] were -8.86%, -2.01% (inactive) and 3.26% (inactive), respectively. Besides, the activation in assay [17] was 0.265% (inactive).
As to `Cl/C=C/CCl`, the Potency in assay [1] is > 92 µM (inactive). In addition, the Potency entry in assay [2], in [3], in assay [19], in assay [8], in assay [9] and in assay [10] was “inactive” in each case. Moreover, the Potency result in assay [11], in assay [12], in assay [13] and in assay [14] was “inactive” each time. Besides, the call in assay [4], in assay [5], in assay [6], in assay [7] and in assay [15] was inactive. The results for the max response in [16] and in assay [18] were -6.27% and -1.22% (inactive), respectively. The activation in assay [17] is -2.05% (inactive).
As to `CCCCCCCCCCCCCl`, in [1], the Potency is > 92 µM (inactive). Moreover, the Potency entry in assay [2], in assay [3], in assay [19], in assay [8], in [9] and in assay [11] was “inactive” throughout. For the same compound, the Potency entry in [12], in [13] and in [14] was “inactive” in each case. Moreover, the result in assay [4], in assay [5] and in assay [6] was inactive. The max response in assay [16] is -9.69%; in [18], -2.45% (inactive); in assay [20], -0.903% (inactive). The activation in assay [17] was -1.06% (inactive).
